{
  "source": "PubChem BioAssay AID1159580",
  "about": "(chemical genetic matrix, 2015)",
  "assay": "chemical genetic growth profiling, strain panel (AID 1159580);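 note: tested at 20 µM; growth read once vehicle control cultures reached saturation at 30 °C; 1 = growth at the plate median or of vehicle wells; lower values mean less growth of the strain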",
  "conditions": "growth OD",
  "key": {"[1]": {"conditions": "S. cerevisiae deletion strains, locus YAL013W, strain DEP1, active compounds read low"}, "[2]": {"conditions": "S. cerevisiae deletion strains, locus YBR229C, strain ROT2, active compounds read low"}, "[3]": {"conditions": "S. cerevisiae deletion strains, locus YDL101C, strain DUN1, active compounds read low"}, "[4]": {"conditions": "S. cerevisiae deletion strains, locus YDL134C, strain PPH21, active compounds read low"}, "[5]": {"conditions": "S. cerevisiae deletion strains, locus YDR150W, strain NUM1, active compounds read low"}, "[6]": {"conditions": "S. cerevisiae deletion strains, locus YEL061C, strain CIN8, active compounds read low"}, "[7]": {"conditions": "S. cerevisiae deletion strains, locus YGR078C, strain PAC10, active compounds read low"}, "[8]": {"conditions": "S. cerevisiae deletion strains, locus YHR030C, strain SLT2, active compounds read low"}, "[9]": {"conditions": "S. cerevisiae deletion strains, locus YHR087W, strain rtc3, active compounds read low"}, "[10]": {"conditions": "S. cerevisiae deletion strains, locus YJL187C, strain SWE1, active compounds read low"}, "[11]": {"conditions": "S. cerevisiae deletion strains, locus YJR043C, strain POL32, active compounds read low"}, "[12]": {"conditions": "S. cerevisiae deletion strains, locus YJR075W, strain HOC1, active compounds read low"}, "[13]": {"conditions": "S. cerevisiae deletion strains, locus YKL190W, strain CNB1, active compounds read low"}, "[14]": {"conditions": "S. cerevisiae deletion strains, locus YLR039C, strain RIC1, active compounds read low"}, "[15]": {"conditions": "S. cerevisiae deletion strains, locus YLR058C, strain SHM2 (second series), active compounds read low"}, "[16]": {"conditions": "S. cerevisiae deletion strains, locus YLR085C, strain ARP6, active compounds read low"}, "[17]": {"conditions": "S. cerevisiae deletion strains, locus YLR262C, strain YPT6, active compounds read low"}, "[18]": {"conditions": "S. cerevisiae deletion strains, locus YML094W, strain GIM5, active compounds read low"}, "[19]": {"conditions": "S. cerevisiae deletion strains, locus YMR219W, strain ESC1, active compounds read low"}, "[20]": {"conditions": "S. cerevisiae deletion strains, locus YMR263W, strain SAP30, active compounds read low"}, "[21]": {"conditions": "S. cerevisiae deletion strains, locus YMR307W, strain GAS1, active compounds read low"}, "[22]": {"conditions": "S. cerevisiae deletion strains, locus YNL153C, strain GIM3, active compounds read low"}, "[23]": {"conditions": "S. cerevisiae deletion strains, locus YNL298W, strain CLA4 (second series), active compounds read low"}, "[24]": {"conditions": "S. cerevisiae deletion strains, locus YNL322C, strain KRE1, active compounds read low"}, "[25]": {"conditions": "S. cerevisiae deletion strains, locus YNR030W, strain Alg12, active compounds read low"}, "[26]": {"conditions": "S. cerevisiae deletion strains, locus YOL006C, strain TOP1, active compounds read low"}, "[27]": {"conditions": "S. cerevisiae deletion strains, locus YPL055C, strain LGE1, active compounds read low"}, "[28]": {"conditions": "S. cerevisiae deletion strains, locus YPL241C, strain CIN2, active compounds read low"}, "[29]": {"conditions": "S. cerevisiae deletion strains, locus YPR135W, strain CTF4, active compounds read low"}, "[30]": {"conditions": "S. cerevisiae deletion strains, locus YCL061C, strain MRC1, active compounds read low"}},
  "note": "About 2,000 (36%) of roughly 5,500 compounds were called active. About 18% were inconclusive and are not listed. This is one part of the list. Unmarked numbers belong to inactive results. Cut-off read from the data, not from the text of the source: active = normalized growth mostly below about 0.91 (no sharp cut-off); inconclusive = no clear call, values can overlap the other calls; inactive = mostly above about 0.92.",
  "data": [
    {"smiles": "O=C(Nc1nncs1)c1ccncc1", "values": [
      {"measurement": "normalized growth", "setting": "[1]", "value": 0.983},
      {"measurement": "normalized growth", "setting": "[2]", "value": 1},
      {"measurement": "normalized growth", "setting": "[3]", "value": 0.999},
      {"measurement": "normalized growth", "setting": "[4]", "value": 1.02},
      {"measurement": "normalized growth", "setting": "[5]", "value": 0.946},
      {"measurement": "normalized growth", "setting": "[6]", "value": 0.999},
      {"measurement": "normalized growth", "setting": "[7]", "value": 1},
      {"measurement": "normalized growth", "setting": "[8]", "value": 0.996},
      {"measurement": "normalized growth", "setting": "[9]", "value": 1},
      {"measurement": "normalized growth", "setting": "[10]", "value": 0.992},
      {"measurement": "normalized growth", "setting": "[11]", "value": 1.01},
      {"measurement": "normalized growth", "setting": "[12]", "value": 0.991},
      {"measurement": "normalized growth", "setting": "[13]", "value": 1.03},
      {"measurement": "normalized growth", "setting": "[14]", "value": 1.08},
      {"measurement": "normalized growth", "setting": "[15]", "value": 1},
      {"measurement": "normalized growth", "setting": "[16]", "value": 1.04},
      {"measurement": "normalized growth", "setting": "[17]", "value": 1.05},
      {"measurement": "normalized growth", "setting": "[18]", "value": 1.02},
      {"measurement": "normalized growth", "setting": "[19]", "value": 1},
      {"measurement": "normalized growth", "setting": "[20]", "value": 0.949},
      {"measurement": "normalized growth", "setting": "[21]", "value": 1.02},
      {"measurement": "normalized growth", "setting": "S. cerevisiae deletion strains, locus YNL128W, strain TEP1, active compounds read low", "value": 1.02},
      {"measurement": "normalized growth", "setting": "[22]", "value": 0.995},
      {"measurement": "normalized growth", "setting": "[23]", "value": 1.07},
      {"measurement": "normalized growth", "setting": "[24]", "value": 1},
      {"measurement": "normalized growth", "setting": "[25]", "value": 1.04},
      {"measurement": "normalized growth", "setting": "[26]", "value": 1.08},
      {"measurement": "normalized growth", "setting": "[27]", "value": 0.888},
      {"measurement": "normalized growth", "setting": "[28]", "value": 1.03},
      {"measurement": "normalized growth", "setting": "[29]", "value": 1.05},
      {"measurement": "normalized growth", "setting": "S. cerevisiae strains, strain wild type, active compounds read low", "value": 1.04}
    ]},
    {"smiles": "O=C(Nc1nccs1)c1ccc([N+](=O)[O-])cc1", "values": [
      {"measurement": "normalized growth", "setting": "[1]", "value": 0.979},
      {"measurement": "normalized growth", "setting": "[2]", "value": 0.97},
      {"measurement": "normalized growth", "setting": "[30]", "value": 0.992},
      {"measurement": "normalized growth", "setting": "[3]", "value": 0.972},
      {"measurement": "normalized growth", "setting": "[4]", "value": 1.01},
      {"measurement": "normalized growth", "setting": "[5]", "value": 0.984},
      {"measurement": "normalized growth", "setting": "[6]", "value": 0.968},
      {"measurement": "normalized growth", "setting": "[7]", "value": 0.973},
      {"measurement": "normalized growth", "setting": "[8]", "value": 0.977},
      {"measurement": "normalized growth", "setting": "[9]", "value": 0.973},
      {"measurement": "normalized growth", "setting": "[11]", "value": 1.02},
      {"measurement": "normalized growth", "setting": "[12]", "value": 0.924},
      {"measurement": "normalized growth", "setting": "[13]", "value": 1},
      {"measurement": "normalized growth", "setting": "[14]", "value": 0.851},
      {"measurement": "normalized growth", "setting": "[15]", "value": 0.981},
      {"measurement": "normalized growth", "setting": "[16]", "value": "0.729 (active)"},
      {"measurement": "normalized growth", "setting": "[17]", "value": 0.917},
      {"measurement": "normalized growth", "setting": "[18]", "value": 0.94},
      {"measurement": "normalized growth", "setting": "[19]", "value": 0.978},
      {"measurement": "normalized growth", "setting": "[20]", "value": 0.986},
      {"measurement": "normalized growth", "setting": "[21]", "value": 0.905},
      {"measurement": "normalized growth", "setting": "[22]", "value": 0.976},
      {"measurement": "normalized growth", "setting": "[23]", "value": 0.976},
      {"measurement": "normalized growth", "setting": "[24]", "value": 0.983},
      {"measurement": "normalized growth", "setting": "[25]", "value": 0.97},
      {"measurement": "normalized growth", "setting": "[26]", "value": "0.514 (active)"},
      {"measurement": "normalized growth", "setting": "[27]", "value": 0.97},
      {"measurement": "normalized growth", "setting": "[28]", "value": 0.954},
      {"measurement": "normalized growth", "setting": "[29]", "value": 0.933}
    ]},
    {"smiles": "O=C(CSc1nnc(NC(=O)c2cccc([N+](=O)[O-])c2)s1)Nc1ccc2c(c1)OCO2", "values": [
      {"measurement": "normalized growth", "setting": "[1]", "value": 0.991},
      {"measurement": "normalized growth", "setting": "[2]", "value": 0.995},
      {"measurement": "normalized growth", "setting": "[30]", "value": 1.01},
      {"measurement": "normalized growth", "setting": "[3]", "value": 0.986},
      {"measurement": "normalized growth", "setting": "[5]", "value": 0.982},
      {"measurement": "normalized growth", "setting": "[6]", "value": 0.982},
      {"measurement": "normalized growth", "setting": "[7]", "value": 0.991},
      {"measurement": "normalized growth", "setting": "[8]", "value": 0.985},
      {"measurement": "normalized growth", "setting": "[9]", "value": 0.997},
      {"measurement": "normalized growth", "setting": "[10]", "value": 0.995},
      {"measurement": "normalized growth", "setting": "[11]", "value": 0.977},
      {"measurement": "normalized growth", "setting": "[12]", "value": 1.02},
      {"measurement": "normalized growth", "setting": "[14]", "value": 0.976},
      {"measurement": "normalized growth", "setting": "[15]", "value": 0.985},
      {"measurement": "normalized growth", "setting": "[16]", "value": 0.996},
      {"measurement": "normalized growth", "setting": "[17]", "value": 0.985},
      {"measurement": "normalized growth", "setting": "[18]", "value": 0.948},
      {"measurement": "normalized growth", "setting": "[19]", "value": 1},
      {"measurement": "normalized growth", "setting": "[20]", "value": 1.01},
      {"measurement": "normalized growth", "setting": "[21]", "value": 1.05},
      {"measurement": "normalized growth", "setting": "[22]", "value": 1.01},
      {"measurement": "normalized growth", "setting": "[23]", "value": 1},
      {"measurement": "normalized growth", "setting": "[24]", "value": 0.989},
      {"measurement": "normalized growth", "setting": "[25]", "value": 1.01},
      {"measurement": "normalized growth", "setting": "[27]", "value": 0.998},
      {"measurement": "normalized growth", "setting": "[29]", "value": 0.939}
    ]},
    {"smiles": "S=C(Nc1ccccc1)Nc1nccs1", "values": [
      {"measurement": "normalized growth", "setting": "[1]", "value": 1.01},
      {"measurement": "normalized growth", "setting": "S. cerevisiae deletion strains, locus YAL040C, strain CLN3, active compounds read low", "value": 1.01},
      {"measurement": "normalized growth", "setting": "S. cerevisiae deletion strains, locus YCL061C, strain MRC1 (second series), active compounds read low", "value": 0.993},
      {"measurement": "normalized growth", "setting": "[5]", "value": 0.974},
      {"measurement": "normalized growth", "setting": "S. cerevisiae deletion strains, locus YDR363W, strain ESC2, active compounds read low", "value": 0.977},
      {"measurement": "normalized growth", "setting": "S. cerevisiae deletion strains, locus YER002W, strain NOP16, active compounds read low", "value": 0.991},
      {"measurement": "normalized growth", "setting": "[7]", "value": 0.988},
      {"measurement": "normalized growth", "setting": "[21]", "value": 0.993},
      {"measurement": "normalized growth", "setting": "[22]", "value": "0.772 (active)"},
      {"measurement": "normalized growth", "setting": "S. cerevisiae deletion strains, locus YNL175C, strain NOP13, active compounds read low", "value": 0.999},
      {"measurement": "normalized growth", "setting": "S. cerevisiae deletion strains, locus YNL197C, strain WHI3, active compounds read low", "value": 0.993},
      {"measurement": "normalized growth", "setting": "S. cerevisiae deletion strains, locus YNL224C, strain SQS1, active compounds read low", "value": 0.995},
      {"measurement": "normalized growth", "setting": "[27]", "value": 0.948}
    ]}
  ]
}
